Experimental data as given in PubChem BioAssay (NCI).
About 83,000 compounds went through this panel and 20% of them were active in at least one assay; those are over-represented in the sample as a whole.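 Growth was measured after 48 h exposure to one concentration of compound in 96-well plates. Values under 10 count as active.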 Activity calls are given as the source filed them.

Tested on: HCC-2998 colon
Assay: NCI-60 one-dose screen, 48 h (100 = growth as untreated, 0 = no growth, -100 = all killed)
Details: 10 µM unless noted

| Compound | growth |
| --- | --- |
| O=C(CN1CCN(c2cc(=O)n(-c3ccccc3)c3ccccc23)CC1)Nc1nc(-c2ccccc2)cs1 | 81.8% (inactive) |
| Cc1ccc(NC(=O)c2ccc(CN3CCOCC3)c(C(F)(F)F)c2)cc1Oc1ccc(-c2[nH]nc3ncnc(N)c23)cc1 | 75.2% (inactive) |
| Cc1ccc(NC(=O)CNc2cc(C(N)=O)cc(F)c2C)c(Cl)c1 | 122% (inactive) |
| COc1cc(C2N=C(NNc3ccccc3)NC(C)=C2C(C)=O)ccc1O (centres undefined) | 98.9% (inactive) |
| CNc1ncc2cc(-c3ccc(-c4ncccc4F)cc3Cl)c(=O)n(CC3OCC(N)CO3)c2n1 (centres undefined) | 100% (inactive) |
| Nc1cc(-c2c[nH]c3ccc(Br)cc23)nc2cc(-c3c[nH]c4ccc(Br)cc34)nn12 | -3.56% (active) |
| Cc1cc2ncc(-c3cc4ccccc4c(N4CCN(C)CC4)n3)nc2cc1C | -84.2% (active) |
| O=C(NCCn1ccnc1)c1ccc(-c2nc3ccc4[nH]ncc4c3c3c2CCCC3)cc1 | 81.6% (inactive) |
| N#C/C(=C\c1ccc(-c2ccc(Cl)cc2Cl)o1)c1ccc(F)cc1 | 105% (inactive) |
| COc1cc(Nc2c(C#N)cnn3cc(-c4cnn(CC(C)(C)O)c4)cc23)ccc1Cl | 84.8% (inactive) |
| C=C(C=O)[C@@H]1CC[C@]2(CO)CC[C@]3(C)[C@H](CC[C@@H]4[C@@]5(C)CCCNC(C)(C)[C@@H]5CC[C@]43C)[C@@H]12 | -65.7% (active) |
| CC/C(=C/c1cc(OC)ccc1O)c1ccc2cc(OC)ccc2[o+]1 | 81.8% (inactive) |
| COc1c(N2CC3CCCNC3C2)c(F)cc2c(=O)c(C(=O)N/N=C/c3ccc4c(c3)OCO4)cn(C3CC3)c12 (centres undefined) | 54.8% (inactive) |
| COc1cccc2cc(-c3cc4ccccc4[nH]3)/c(=N\NC(=O)c3ccc(Cl)cc3)oc12 | 69% (inactive) |
| C=CC(=O)N1CCC=C(c2cc3c(N[C@H](C)c4ccccc4)ncnc3[nH]2)C1 | 93.8% (inactive) |
| O=C(CSc1nc2ccccc2c(=O)n1-c1ccccc1)Nc1cccc(C(=O)/C=C/c2ccccc2)c1 | 113% (inactive) |
| c1cn2c(ccc3nc(-c4cn[nH]c4)c4c(c32)CCCC4)n1 | 87.2% (inactive) |

| Compound | growth |
| --- | --- |
| O=S(=O)(NCCCNc1nccc(-n2cnc3ccccc32)n1)c1ccc(C(F)(F)F)cc1 | 112% (inactive) |
| COc1ccc(-c2cc(-c3ccc(Cl)cc3)c(C#N)c(=O)n2Cc2ccc(C(=O)O)cc2)cc1 | 95.6% (inactive) |
| COc1cc2c(cc1OC)C(Sc1ccc(C)cc1)c1c(nc(N)c(C#N)c1N)O2 (centres undefined) | -85.2% (active) |
| CCc1nn2c(C)cc(C)nc2c1Cc1ccc(/C=C/CN2CCN(CCOCCOCCN3CCN(C/C=C/c4ccc(Cc5c(CC)nn6c(C)cc(C)nc56)cc4)CC3)CC2)cc1 | -61.9% (active) |
| Cc1noc(C)c1CSc1nc2ccccc2n1-c1ccccc1 | 112% (inactive) |
| COc1cccc2c1CN(C(=O)c1ccc(O)c(C(=O)N3Cc4ccc(OCCC[P+](c5ccccc5)(c5ccccc5)c5ccccc5)cc4C3)c1)C2 | 47.9% (inactive) |
| COc1ccc2c(c1)Oc1nc(N)c(C#N)c(N)c1C2Sc1ccc(C)cc1 (centres undefined) | -64.2% (active) |
| Nc1nc(-c2cccc([N+](=O)[O-])c2)c(N=Nc2cccc([N+](=O)[O-])c2)s1 | 59.8% (inactive) |
| Fc1ccc(-c2cc3nc(C(Cl)Cl)nc(-c4ccco4)n3n2)cc1 | -69.1% (active) |
| CCN1CCN(Cc2ccc(C(=O)Nc3ccc(C)c(Oc4ccc(-c5[nH]nc6ncnc(N)c56)cc4)c3)cc2C(F)(F)F)CC1 | 117% (inactive) |
| Cc1ccc(-n2cc(/C=C/C(=O)c3ccc(O)cc3)c(-c3ccc(S(C)(=O)=O)cc3)n2)cc1 | 104% (inactive) |
| CCCn1cnc2c(c1=N)C(c1ccc(OC)cc1)c1sc3c(CC)cccc3c1O2 (centres undefined) | 19.2% (inactive) |
| Cc1ccc(NC(=O)c2ccc(CN3CCN(C)CC3)cc2)cc1Oc1ccc(-c2[nH]nc3ncnc(N)c23)cc1 | 124% (inactive) |
| CC(=O)c1nnn(-c2c(C(=O)n3nc(C)cc3C)sc(=S)n2-c2ccccc2)c1C | 114% (inactive) |
| O=S(=O)(NCCNc1nccc(-n2cnc3ccccc32)n1)c1ccc(C(F)(F)F)cc1 | 80.5% (inactive) |
| NC(N)=Nc1ccc(Oc2cccc(Nc3cccc(C(F)(F)F)c3)c2)cn1 | -91.9% (active) |
| Nc1nc(-c2cccc([N+](=O)[O-])c2)c(N=Nc2ccc(Br)cc2)s1 | -31.6% (active) |
